Screening data from PubChem BioAssay.
VLA-4 inh = inhibition in human VLA-4 binding assay, primary screen, VLA-4 allosteric modulator project, MLPCN library, flow cytometry, VLA-4 expressing cells. 330,000 tested, 0.2% active. inhibition, % (about 7 µM as worked out from the volumes in the protocol). Integrin alpha-4 (Homo sapiens), P13612. ligand binding flow cytometry. AID 2557, 2010; in the data active = inhibition above about 50%
Target sequence (P13612 whole entry, looked up): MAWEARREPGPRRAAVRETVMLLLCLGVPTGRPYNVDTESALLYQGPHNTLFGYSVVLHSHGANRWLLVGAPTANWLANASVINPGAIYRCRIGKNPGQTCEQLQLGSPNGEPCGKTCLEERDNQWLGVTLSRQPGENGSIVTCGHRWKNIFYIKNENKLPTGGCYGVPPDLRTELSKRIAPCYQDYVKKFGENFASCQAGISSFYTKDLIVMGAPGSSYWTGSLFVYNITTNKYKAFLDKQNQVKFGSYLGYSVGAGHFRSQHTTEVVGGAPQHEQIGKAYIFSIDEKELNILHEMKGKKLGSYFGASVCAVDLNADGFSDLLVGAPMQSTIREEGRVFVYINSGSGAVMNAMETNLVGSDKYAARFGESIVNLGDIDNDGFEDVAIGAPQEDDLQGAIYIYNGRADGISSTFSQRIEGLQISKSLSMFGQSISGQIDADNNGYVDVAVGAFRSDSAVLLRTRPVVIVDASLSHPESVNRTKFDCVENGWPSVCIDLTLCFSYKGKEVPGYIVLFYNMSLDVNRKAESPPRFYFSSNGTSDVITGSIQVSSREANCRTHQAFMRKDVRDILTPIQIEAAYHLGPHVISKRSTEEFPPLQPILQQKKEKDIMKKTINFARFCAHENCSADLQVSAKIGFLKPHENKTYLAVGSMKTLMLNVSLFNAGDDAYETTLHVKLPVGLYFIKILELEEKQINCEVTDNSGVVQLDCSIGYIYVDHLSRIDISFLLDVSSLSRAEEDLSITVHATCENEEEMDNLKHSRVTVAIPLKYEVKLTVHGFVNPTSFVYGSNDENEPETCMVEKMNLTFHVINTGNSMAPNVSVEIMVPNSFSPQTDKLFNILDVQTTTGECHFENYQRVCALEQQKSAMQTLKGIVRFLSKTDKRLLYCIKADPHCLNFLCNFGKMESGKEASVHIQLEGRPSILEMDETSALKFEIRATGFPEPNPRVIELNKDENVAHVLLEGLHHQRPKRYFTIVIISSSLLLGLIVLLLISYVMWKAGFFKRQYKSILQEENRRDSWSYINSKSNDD
MEP2-GFP yeast = modulators of MEP2-GFP levels in yeast, primary screen, S. cerevisiae, multiplex flow cytometry, MLPCN library; S. cerevisiae MEP2-GFP strain, 3 h; 100% = DMSO control level; GFP response vs DMSO, % at 10 µM; 330,000 tested, 0.51% active; AID 2016, 2009;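 active = GFP response versus DMSO above a set limit, roughly screen mean plus 3 SD, cut at about 180% in these data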;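 also: median GFP fluorescence of the barcode-gated MEP2-GFP cells per well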
AGP1 TOR yeast = modulators of AGP1-GFP expression in yeast TOR pathway, primary screen, cell-based, multiplex flow cytometry, S. cerevisiae, MLPCN library; 3 h; GFP as percent of DMSO wells; GFP response vs DMSO, % at 10 µM; 320,000 tested, 0.02% active; AID 2066, 2009;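 active = GFP response relative to DMSO above a set limit, near screen average plus 3 SD, cut at about 150% in these data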;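 also: median GFP channel fluorescence of the gated AGP1 strain per well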
RPL19A TOR yeast = RPL19A-GFP expression modulators in yeast, primary screen, cell-based, S. cerevisiae, multiplex flow cytometry, MLPCN. 330,000 tested, 0.3% active. S. cerevisiae RPL19A-GFP strain, 3 h; active compounds read low. percent response vs DMSO, % at 10 µM;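 active = percent response vs DMSO below 50%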;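 also: median channel GFP fluorescence of the barcoded RPL19A-GFP strain; ratio of sample median GFP to plate DMSO average so 100% = DMSO; lower means less RPL19A-GFP as with rapamycin TOR inhibition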
CIT2-GFP yeast = modulators of CIT2-GFP expression in yeast, primary screen, S. cerevisiae, GFP fusion, multiplex flow cytometry, MLPCN library; S. cerevisiae CIT2-GFP strain, 3 h; 100 means same as DMSO wells; GFP response vs DMSO, % at 10 µM; 320,000 tested, 0.065% active;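 active = GFP response relative to DMSO above a set limit, near the screen mean plus 3 SD, cut at about 150% in these data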;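 also: ratio of well median GFP fluorescence to mean of DMSO wells on the plate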
LAP4-GFP MLPCN = modulators of LAP4-GFP expression in yeast, primary screen, S. cerevisiae, multiplex flow cytometry, MLPCN library; 3 h; median GFP as percent of DMSO wells; GFP response vs DMSO, % at 10 µM; 320,000 tested, 0.34% active; AID 2023, 2009;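 active = GFP response vs DMSO above a set limit, about the screen mean plus 3 SD, cut at about 150% in these data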
VLA-4 allo CP = retest of VLA-4 allosteric modulators, confirmation, cell-based, cherry-picked plates, U937, HUTS-21 LIBS antibody; inhibition, % at 6.7 µM; shares compounds with VLA-4 inh; U937 cells, HUTS-21 LIBS mAb binding, flow cytometry; LDV ligand present at threefold Kd; AID 2813, 2010; 1,300 tested, 2% active; in the data active = inhibition above about 40%;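 also: 0% = ligand without compound and 100% = no ligand background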
* marks the source's active call; other numbers are inactive results; i = inactive; ? = inconclusive; · = not tested or not shown. Hits are enriched below; roughly 1.1% of the tested compounds scored in any of these assays.

SMILES	VLA-4 inh	MEP2-GFP yeast	AGP1 TOR yeast	RPL19A TOR yeast	CIT2-GFP yeast	LAP4-GFP MLPCN	VLA-4 allo CP
O=C(NCCc1ccccc1)c1ccc(CS(=O)(=O)Cc2ccccc2F)o1	-2	93	80	?	99	81	·
COc1ccc(Cl)cc1C(=O)NCCCn1ccnc1	-3	104	93	106	104	90	·
Cc1cc(C)cc(N(CC(=O)Nc2cc(C)ccc2C)S(=O)(=O)c2c(C)[nH]c(=O)[nH]c2=O)c1	5	105	107	106	115	97	2
CSc1ccc(C2=CC(=O)C[C@H](c3ccc(Cl)cc3)C2)cc1	0	109	109	115	99	129	·
CN(C)S(=O)(=O)c1cccc(NC(=O)c2cc(-c3cccs3)nn2-c2ccccc2)c1	40	·	·	·	·	·	1
O=C(Cn1c(=O)oc2ccccc21)Nc1ccc(Br)cc1	2	103	93	99	96	103	3
O=C(C1CCC(CNS(=O)(=O)c2cccc3cccnc23)CC1)N1CCc2ccccc21 (centres undefined)	53*	99	103	99	94	102	11
O=c1c2[nH]c3cccc(Cl)c3c2ncn1CCN1CCCCC1	-1	103	102	104	101	105	5
CCN(CC)c1ccc(CNc2ccc3c(c2)ncn3C(C)(C)C)cc1	54*	89	98	97	101	91	8
CCCCC[C@@H]1C=C(C(=O)O)[C@H](c2ccc(Cl)cc2)N1S(=O)(=O)c1ccc(C)cc1	16	97	98	103	98	101	1
O=C(CSc1nc2ncc(Br)cc2[nH]1)c1cccc([N+](=O)[O-])c1	-2	97	93	104	94	88	·
COC(=O)c1cn(C(=O)c2ccc(F)cc2)c2ccccc12	5	105	96	105	104	88	·
CCOC(=O)N1CCN(C(=O)c2cccc(N3C(=O)NC4CC3(C)Oc3ccc(Cl)cc34)c2)CC1 (centres undefined)	3	101	99	99	103	92	·
O=C(NCC(c1ccco1)N1CCCC1)c1cc2cc(Cl)ccc2o1 (centres undefined)	14	97	103	98	93	97	·
Cc1nn(C)c(C)c1S(=O)(=O)N(CC(=O)Nc1ccc2c(c1)OCO2)c1ccc(C(C)C)cc1	-12	105	103	99	97	97	-2
COc1ccccc1N1N=C(c2ccc([N+](=O)[O-])cc2)CC1c1ccccc1 (centres undefined)	i	122	75	103	93	103	·
O=C(OCn1ncc(Cl)c(Cl)c1=O)c1ccc(F)cc1	27	93	95	93	85	122	·
COc1ccc(C(C(=O)NCC2CCCO2)N(C(=O)c2snc(C(N)=O)c2N)c2ccccc2C)cc1OC (centres undefined)	-1	91	94	93	91	103	·
O=C(O)CSc1cccc[n+]1[O-]	11	99	99	96	95	93	·
COc1c2occc2c(OC)c2c(=O)cc(C)oc12	51*	94	88	95	82	128	-5
CC(C)[C@H](NC(=O)OCc1ccccc1)C(=O)NCc1ccccc1	42	100	91	100	98	88	-17
COc1ccc(OC)c(-c2cc(C(=O)N3CCN(c4ncccn4)CC3)c3ccccc3n2)c1	95*	100	97	96	98	102	-1
CCCCC(=O)Nc1ccc(C(N)=O)cc1	7	104	98	95	102	97	·
CCOC(=O)c1c(NC(=O)C2CCCO2)sc(C(N)=O)c1C (centres undefined)	-9	100	97	101	93	103	·
Cc1ccc(S(=O)(=O)NCC(=O)OCC(=O)N2C(C)CCCC2C)cc1 (centres undefined)	3	103	105	98	107	101	·
SMILES	VLA-4 inh	MEP2-GFP yeast	AGP1 TOR yeast	RPL19A TOR yeast	CIT2-GFP yeast	LAP4-GFP MLPCN	VLA-4 allo CP
CC(C)(C)n1[nH]c2c3c(ccc2c1=O)C(=O)c1ccccc1C3=O	-18	100	94	99	97	110	·
Cc1nc2nc(SCC(=O)c3cccc([N+](=O)[O-])c3)[nH]c2cc1Br	44	98	92	97	93	86	-9
CC1CCC(NC(=O)N(CCCl)N=O)CC1 (centres undefined)	65*	99	86	99	78	102	0
Cc1ccccc1C(=O)N1CCCC(N2CCN(Cc3ccc4c(c3)OCO4)CC2)C1 (centres undefined)	2	97	100	104	97	95	·
CCOC(=O)Cn1c2c(c(=N)c3c1CCC3)CCC2	3	100	103	98	102	98	·
CCN(CC)S(=O)(=O)c1ccc(N2CCOCC2)c(NC(=O)c2cccc3ccccc23)c1	14	106	103	106	102	94	·
CCN(CC)S(=O)(=O)c1cccc(NC(=O)c2cc(-c3cccs3)nn2-c2ccccc2)c1	-11	105	105	103	104	97	·
CCN(CC)S(=O)(=O)c1ccc(N2CCOCC2)c(NC(=O)c2cc(=O)[nH]c3ccccc23)c1	51*	97	94	95	86	98	-7
COc1cc2c(cc1OC)C(C)N(CCc1ccc(Cl)cc1)CC2 (centres undefined)	-7	99	102	99	100	106	·
COCCCn1[nH]c2c3c(ccc2c1=O)C(=O)c1ccccc1C3=O	92*	106	·	105	93	115	-1
CCOC(=O)c1c(NC(=O)C2c3ccccc3Oc3ccccc32)sc(C(N)=O)c1C	14	98	100	95	95	103	15
COCC(=O)NCc1ccc2c(c1)OCO2	53*	105	104	95	98	102	-8
CC(C)c1cc(-c2cc(-c3ccc(Cl)cc3)on2)nc(NCC2CC2)n1	17	99	86	96	93	126	·
COc1cccc(C(=O)Nc2ccc(NC(=O)c3cc4ccccc4o3)c(OC)c2)c1	5	107	98	103	101	95	·
NS(=O)(=O)c1ccc(CNC(=O)C(Cc2ccccc2)NS(=O)(=O)c2ccccc2F)cc1 (centres undefined)	43	106	90	98	104	96	-9
C=CCNc1ncnc2c1cnn2-c1cccc(C)c1	66*	102	94	96	86	121	6
